An excerpt weighted towards active compounds, which were near 3.4% of everything screened.
TMEM16A inh – inhibitors of mouse TMEM16A calcium-activated chloride channel; Q8BHY3; HEK293 TMEM16A/YFP iodide influx fluorescence, ionomycin; normalized B-score (activity score, 25-100; higher = stronger inhibition) at 10 µM; 310,000 compounds, 1.2% hits;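 active = ratio plate-corrected score three or more library SD toward inhibition, starting fluorescence score within five deviations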;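 also: score derived from kinetic fluorescence span divided by baseline fluorescence per well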
MEKK2 WT-MEK5 – raises or lowers MEK5 binding to wildtype human MEKK2 PB1 domain; AID 1531; binding response (% of control), % at 10 µM; bead flow cytometry, Alexa488-MEK5 binding to MEKK2 WT; actives lie on both sides; Q9Y2U5; 290,000 compounds, 1.1% hits; in the data active = binding response below about 67% or above about 130%
MEKK3 PB1 HTS – modulators (inhibitors or enhancers) of MEK5 binding to human MEKK3 PB1 domain; Q99759; bead-based flow cytometry, Alexa488-MEK5 binding to MEKK3; actives lie on both sides; 0 = blocked by unlabeled MEK5, 100 = vehicle; binding response (% of control), % at 10 µM; 290,000 compounds, 1.4% hits; AID 1529;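 active = binding response more than 3 SD above or below the average of its plate-row segment, actives on both sides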;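 also: Alexa488 bead fluorescence after subtracting the streptavidin-only scavenger bead signal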
TMEM16A act – activates or potentiates the mouse TMEM16A chloride channel. Q8BHY3. HEK293 TMEM16A/YFP-H148Q/I152L, iodide quench fluorescence; active compounds read low. B-score at 10 µM. 340,000 compounds, 0.3% hits. AID 623877;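 active = fluorescence-ratio B-score plate-corrected deviation score at least 3 library SD below zero, with starting fluorescence score within 5 deviations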;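 also: channel opened by trigger with iodide after compound preincubation; score built on the fluorescence ratio of max minus min over baseline; more negative score means more quench and so TMEM16A activation or potentiation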
MEKK2mut PB1 HTS – signal of MEK5 binding to mutant human MEKK2 PB1 domain; AID 1530; bead flow cytometry, Alexa488-MEK5 binding to MEKK2 mutant; 290,000 compounds, 0.35% hits; percent response, % at 10 µM; in the data active = percent response above about 24%, passing the limit was not always enough
NTR1 agonist – NTR1 (human) agonism; NTR1-U2OS beta-arrestin-GFP spot imaging, agonist mode; AID 493036; P30989; activation, % at 20 µM; 330,000 compounds, 0.17% hits;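 active = activation at or above 40% of the spot to cytoplasm intensity ratio, with at least 20 cells analyzed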;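 also: 0% = DMSO without peptide and 100% = 100 nM NTR1 peptide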
MEKK2wt confirm – raises or lowers MEK5 binding to wildtype human MEKK2, retest; shares compounds with MEKK3 PB1 HTS; bead flow cytometry, Alexa488-MEK5 binding to MEKK2 WT; actives lie on both sides; binding response (% of control), % at 10 µM; 5,900 compounds, 2.4% hits; AID 1892; in the data active = binding response below about 16% or above about 210%; inactive = in between
MEKK2mut-MEK5 – signal of MEK5 binding to mutant human MEKK2, retest; shares compounds with MEKK3 PB1 HTS; bead flow cytometry, Alexa488-MEK5 binding to MEKK2 mutant; percent response, % at 10 µM; 5,900 compounds, 2% hits; in the data active = percent response mostly above about 71%, no sharp cut-off; inactive = mostly below about 38%;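 also: higher means compound restores mutant binding toward wildtype level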
MEKK3 confirm – MEKK3-MEK5 PB1 inhibition, single concentration confirmation | shares compounds with MEKK3 PB1 HTS | binding response (% of control), % at 10 µM | bead flow cytometry, Alexa488-MEK5 binding to MEKK3; active compounds read low | 5,900 compounds, 1.8% hits;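 active = binding response below 72% of control, or above a set upper limit, though filed actives all read lower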;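 also: 100% = DMSO only wells and 0% = binding blocked by excess unlabeled MEK5; lower values mean stronger disruption of MEK5 binding to MEKK3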
Numbers without * were called inactive; i = inactive; · = no result shown; [ ] = remark or other dose.

SMILES	TMEM16A inh	MEKK2 WT-MEK5	MEKK3 PB1 HTS	TMEM16A act	MEKK2mut PB1 HTS	NTR1 agonist	MEKK2wt confirm	MEKK2mut-MEK5	MEKK3 confirm
Cc1ccc(S(=O)(=O)N2CCC(C(=O)OC(C)C(=O)NC(N)=O)CC2)cc1C (centres undefined)	i	110	105	i	9	-1	·	·	·
COC(=O)CCC(=O)OC1(C)C(=O)C2=CN(c3ccccc3)C(c3ccc(OC)cc3)=CC2=C(Br)C1=O (centres undefined)	i	-5.0*	75*[inhibitor]	i	5	0	89	-4	91
CCC[C@@H]1C[C@@H](C(=O)NC(C(C)Cl)[C@H]2O[C@H](SC)[C@H](O)[C@@H](O)[C@H]2O)N(C)C1 (some centres undefined)	i	104	103	i	5	0	·	·	·
Cc1ccc(N=Cc2cc(Cl)cc(Cl)c2O)nc1	i	90	88	i	-3	4	·	·	·
Cc1cc(C)c(C)c(S(=O)(=O)NCc2ccc(C(=O)N3CCOCC3)cc2)c1C	i	103	101	i	6	1	·	·	·
COc1ccc(OC)c(NC(=S)NCCSc2ccc(C)cc2)c1	i	112	142*	i	1	2	108	7	106
CCOC(=O)c1cccc(NC(=O)CCc2nc(-c3ccccc3F)no2)c1	i	98	100	i	5	1	·	·	·
CCn1cc(/C=C(\NC(=O)c2ccccc2F)C(=O)N2CCCC2)c2ccccc21	i	101	101	i	1	2	·	·	·
Cc1[nH]n(-c2ccccc2)c(=O)c1N=Nc1ccc2c(c1)OCCO2	i	106	113	i	0	9	·	·	·
CCOC(=O)Cn1cncc1-c1ccc([N+](=O)[O-])cc1	i	101	103	i	1	0	·	·	·
CCC1S/C(=N/S(=O)(=O)c2ccc(N)cc2)NC1=O (centres undefined)	·	·	·	i	·	·	·	·	·
CC(=O)Nc1cccc(NC(=O)CN2c3cccc4cccc(c34)S2(=O)=O)c1	·	·	·	i	·	-2	·	·	·
NC1=NN=C(c2ccc3c(c2)OCCO3)CS1	i	1.0*[inhibitor]	1.0*[inhibitor]	i	-84	4	94	-8	96
CCCCCCCc1nc2sc3c(c2c(=O)n1N)CC(C)(C)OC3	i	96	102	i	-1	0	·	·	·
CCOc1ccc(OCc2cccc(C(=O)N3CCOCC3)c2)cc1	i	·	·	i	·	0	·	·	·
COCCNC(=O)CSc1nc(-c2ccc(OC)c(OC)c2)cc(C(F)(F)F)n1	i	87	79*[inhibitor]	i	-12	2	93	0	89
COc1ccc(CNCCC(c2ccc(OC(C)C)cc2)c2ccccc2OC)cc1 (centres undefined)	i	193*	112	i	47*	24	181	41	111
CC(C)(C)OC(=O)C[C@@H]1C/C=C\C[C@H](CC(=O)N[C@H](CO)Cc2ccccc2)C(=O)N[C@H](C(C)(C)C)COC1=O	·	·	·	·	·	-2	·	·	·
COCC(=O)Nc1cc(C(=O)Nc2ccccc2C)ccc1Cl	i	83	82*[inhibitor]	i	-12	0	94	-9	98
Cc1ccccc1-c1nn(-c2ccc(F)cc2F)cc1CNCCN(C)C	i	150*	86	i	23	2	144	30	106
CNc1ccc(Br)cc(C(=O)/C=C/c2ccc3c(c2)OCO3)c1=O	i	66*[inhibitor]	91	i	-10	1	100	1	102
CCC(C(=O)NC(C)(C)C)N(C(=O)Cn1nnc(-c2ccccc2F)n1)c1cnc2ccccc2c1 (centres undefined)	i	120	128*	i	1	3	101	4	102
COc1ccc2oc(C(=O)Nc3ccc(S(=O)(=O)N(C)C4CCN(C)CC4)cc3)c(C)c2c1	i	157*	107	i	17	11	159	28	105
CCOC(=O)c1ccc(NC(=O)Cn2nnc(-c3ccc(F)cc3)n2)cc1	i	93	100	i	-3	0	·	·	·
CC(C)COP(=O)(OCC(C)C)C(Nc1ccccc1)c1ccc(F)cc1 (centres undefined)	i	99	99	i	-2	4	·	·	·
SMILES	TMEM16A inh	MEKK2 WT-MEK5	MEKK3 PB1 HTS	TMEM16A act	MEKK2mut PB1 HTS	NTR1 agonist	MEKK2wt confirm	MEKK2mut-MEK5	MEKK3 confirm
CN1CCN(c2ncccc2S(=O)(=O)N2CCCCC2)CC1	i	1.0*[inhibitor]	1.0*[inhibitor]	i	-2	0	98	-3	101
CCN(CC)S(=O)(=O)c1cc(C(=O)OCC(=O)Nc2cccc(C)c2C)ccc1F	i	103	129*	i	0	2	94	1	100
CCOc1ccc(Oc2ccc(S(=O)(=O)N3CCOCC3)cc2N)cc1	i	100	99	i	4	0	·	·	·
Cc1cc(C)c2oc(C(=O)Nc3nnc(C(C)C)s3)cc(=O)c2c1	i	118	212*	i	2	-1	79	-14	85
CCCOc1ccc(NC(=O)CC2C(=O)N(CC)C(=S)N2CCCN2CCN(Cc3ccccc3)CC2)cc1 (centres undefined)	i	155*	103	i	22	19	150	29	109
O=C(Cn1cc(/C=N/NC(=O)c2cccc3ccccc23)c2ccccc21)Nc1ccc(F)cc1	i	38*[inhibitor]	38*[inhibitor]	i	-14	2	100	-5	100
Cc1csc(SCC(=O)NCc2cccc(Cl)c2)n1	i	96	98	i	-8	2	·	·	·
O=C(NC(c1ccccc1)c1ccccc1)c1ccc(Br)o1	i	108	105	i	3	-4	·	·	·
COc1ccc2c(c1)C(=O)/C(=C/C=C/c1ccccc1)CC2	i	71*[inhibitor]	90	i	-1	3	86	-7	99
CCN(CC)CCCN(C(=O)c1ccccc1C)c1nc(-c2ccc(OC)cc2)cs1	i	145*	107	i	20	0	142	24	109
O=CN1CCN(C(=O)COc2ccc(Cl)cc2Br)CC1	i	108	149*	i	0	-1	98	-3	101
Nc1ccc2nc(CCCCCCc3nc4ccc(N)cc4[nH]3)[nH]c2c1	i	108	83	i	1	1	·	·	·
Cc1cc(Br)ccc1NC(=O)CCSc1ccccc1	i	97	100	i	4	0	·	·	·
